# From the OligoGym collection
# Biological target: PEAR1
# Test: pooled miR-30 sensor sort-seq; sequence = guide strand
# Details: shRNA
# Also: reference of the scale not given here.
row,Sequence,sensor-assay potency score (higher = more potent)
1,TTTCACATGAGCAGCGTGCAGA,-0.314
2,TATAGCTGTAGCTTCGGTCCAG,0.0436
3,TTGGTGGTGGTAGTGAAGCTTT,-1.22
4,TAGCAGGTCCCGTTCGAGGGGT,-0.75
5,TAGTAGTGACTGTAGCTCGGAG,-0.228
6,TTGCCTTTTTGCCAGTGCCGAT,-1.65
7,TCTGGCATGACATACTCGGAGC,-0.939
8,TCCATGTAGCTGCTCTCCCGGG,-1.66
9,ATTGCTGTAGCTATAGCTGTAG,-0.261
10,TTGCTGTAGCTATAGCTGTAGC,-1.31
11,TTCATCTCCATGTAGCTGCTCT,0.0491
12,TAGCTATAGCTGTAGCTTCGGT,-1.04

# Biological target: PEBP1
# Test: as above
# Details: shRNA
row,Sequence,sensor-assay potency score (higher = more potent)
1,TAAAATCACATTGTGTACCATT,-0.719
2,TAATCGGAGAGGACTGTGCCAC,-0.276
3,ATACATGCAACACTGAACTGGG,0.364
4,TTTGATCAAAACATAAATCAGA,-0.67
5,TTCTTTTTTACATTCTGGGTTG,-0.707
6,TATACATGCAACACTGAACTGG,0.186
7,TGCTCTATCACTGTAGACCTGG,0.029
8,TAACACGTGCCAGCCACCGGGG,-1.45
9,TATCACTGTAGACCTGGTCTTT,-0.444
10,TTTCTTTTTTACATTCTGGGTT,0.0306
11,TAAACCAGCCAGACATAGCGGT,-0.718
12,TATTATACATGCAACACTGAAC,-0.804

# Biological target: PECR
# Test: as above
# Details: shRNA
row,Sequence,sensor-assay potency score (higher = more potent)
1,TAAACTGCTTTGCACATGTAGA,-1.07
2,TTCAATCTCTCCAACTTACGGG,0.0068
3,TTCATCTTTTTGACAACAGAAA,-1.6
4,TTAAAGGTCTCCTTCATCTTTT,-0.272
5,TCTGGGAATAAATAACTCCAGG,-1.4
6,TAGAACTGATGTGTTCAGCAGG,-0.616
7,TCAATCTCTCCAACTTACGGGA,-0.32
8,TATGGGAATGACTCGTGCCTGC,-0.624
9,TTTGACAACAGAAAGGTCCCCT,0.815
10,TTCCATACCAACTATAAGCTTT,-0.179
11,TAGTTCTCCACAGCAGTCTGGG,-0.504
12,TTGATCCGTATTCCACTGCAGG,-0.697

# Biological target: PEG10
# Test: as above
# Details: shRNA
row,Sequence,sensor-assay potency score (higher = more potent)
1,TCAACTGAGAAATCCCTGGTGC,0.598
2,TGCAATGTGAGGCAACACCAGC,-1.84
3,TTGTGCATCAGGTAGTGGGAGC,-1.26
4,TGTCAGCGTAGTGACCTCCTGT,-0.0667
